Laboratory results taken from article PMC8769072, “Proteome‐scale mapping of binding sites in the unstructured regions of the human proteome” (Molecular Systems Biology, 2022).

B1: PDPK1, O15530 (peptide)
chain: QQTPPKLTAYLPAMSE
B2: C2orf81, A6NN90 (peptide)
chain: MPQLDAAGDRLELRSE
B3: SOS1, Q07889 (peptide)
chain: SMHRDGPPLLENAHSS
B4: ETAA1, Q9NY74 (peptide)
chain: DMPELFPSKTAHVTDQ
B5: SGMS1, Q86VZ5 (peptide)
chain: MPELERSQYPMEWGKT
B6: SLAIN1, Q8ND83 (peptide)
chain: MPNLARMPSTTAISSN
B7: MYOCD, Q8IZQ8 (peptide)
chain: SAISEVTQPPSYEDAV
B8: ZSCAN4, Q8NAM6 (peptide)
chain: DSINPPALVHVHMQGQ
B9: LZTS1, Q9Y250 (peptide)
chain: VDFDPSTPPKLMPFSN
B10: UBN2, Q6ZU65 (peptide)
chain: EPEYPREPPRLEPQPY
B11: AATK, Q6ZMQ8 (peptide)
chain: QGSGPGEVLPPLLQLE
B12: HOMEZ, Q8IX15 (peptide)
chain: EQALPPHLEPAWPQGL
B13: ATAD2B, Q9ULI0 (peptide)
chain: EGIPVLEAQNGKLEVV
B14: SEC16A, O15027 (peptide)
chain: SLQNPPVLIAQPDHSY
B15: ZNF165, P49910 (peptide)
chain: NESENSRSMPKLEIFE
B16: BRD4, O60885 (peptide)
chain: VPVLEPQLPGSVFDPI
B17: PPRC1, Q5VV67 (peptide)
chain: QLLMPTLESETEAAVP
B18: ZHX1, Q9UKY1 (peptide)
chain: LISDLDEGPPVLTPVE
B19: DSG1, Q02413 (peptide)
chain: GMLEMPDLRDGSNVIV
B20: ARID4A, P29374 (peptide)
chain: FERENEGMPSLIAESN
B21: TSHZ1, Q6ZSZ6 (peptide)
chain: IQSIPLPPTTHTRLPA
B22: SETBP1, Q9Y6X0 (peptide)
chain: DSRDQMPVLEKAIDLP
B23: I3L1I5 (peptide)
chain: TPPVQGLEPPVLEAME
B24: ZBTB38, Q8NAP3 (peptide)
chain: EEETKEMPKLQAELAD
B25: TMEM171, Q8WVE6 (peptide)
chain: ENPPSYYSIFNYGRTP
B26: ABI1, Q8IZP0 (peptide)
chain: PPMPQLTPQIPLTGFV
B27: PPP1R35, Q8TAP8 (peptide)
chain: ELEMPVLKSSLALGLE
B28: SETBP1, Q9Y6X0 (peptide)
chain: SELKTMPNLQPISALP
B29: MLXIPL, Q9NP71 (peptide)
chain: SPPTLAPATASPPTTA
B30: LPIN1, Q14693 (peptide)
chain: HSTGEQPPQLSLATRV
B31: MORC4, Q8TE76 (peptide)
chain: QMPRLVAEESNRGSTT

What follows are binders tested against ZMYND11 480-602, Q15326.
ZMYND11 480-602, Q15326, sequence (Q15326 480-602): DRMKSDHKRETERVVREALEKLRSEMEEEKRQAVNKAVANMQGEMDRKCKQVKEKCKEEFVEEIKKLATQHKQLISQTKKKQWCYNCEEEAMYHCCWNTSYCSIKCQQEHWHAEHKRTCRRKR

Selected by phage display, active:
B1 confidence 2, B2 confidence 2, B3 confidence 2, B4 confidence 2, B5 confidence 2, B6 confidence 2, B7 confidence 3, B8 confidence 3, B9 confidence 2, B10 confidence 2, B11 confidence 2, B12 confidence 4, B13 confidence 2, B14 confidence 2, B15 confidence 3, B16 confidence 2, B17 confidence 4, B18 confidence 4, B19 confidence 3, B20 confidence 2, B22 confidence 2, B23 confidence 4, B24 confidence 4, B25 confidence 3, B26 confidence 2, B27 confidence 4, B28 confidence 4, B29 confidence 2, B30 confidence 3, B31 confidence 3

These binders were tested against YES1 90-152, P07947.
YES1 90-152, P07947, sequence (P07947 90-152): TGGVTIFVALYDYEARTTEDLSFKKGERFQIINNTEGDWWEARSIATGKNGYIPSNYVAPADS

Selected by phage display, active:
B21 confidence 2
